# Assay outcomes as filed in PubChem BioAssay.
# An excerpt weighted towards active compounds, which were near 2% of everything screened.
# PKD1 inh – blocks activity of human protein kinase D1. inhibition, % (no concentration beside the values). Q15139. PKD1 kinase fluorescence polarization assay. actives 0.056% (n = 200,000). AID 797; in the data active means inhibition above about 50%
# Arbovirus inh – arbovirus infection inhibition. arbovirus infection cell-based antiviral screen. inhibition, % at 10 µM. actives 0.37% (n = 200,000); in the data active means inhibition above about 30%
# Hsp70 activator – transcriptional activators of Hsp70 | AID 1203 | HeLa Hsp70 promoter luciferase reporter, luminescence; scaled: vehicle 0, proteasome-inhibitor control 100% | activation, % at 10 µM | actives 0.04% (n = 200,000);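 active means activation above the mean across all tested compounds plus 3 SD, cutoff set per campaign, cut at about 5.5% in these data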;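 further: 100% = MG132 at 30 µM as the positive control and 0% = DMSO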
# HMGR II inh – inhibitors of class II HMG-CoA reductase from Enterococcus faecalis; inhibition, % at 10 µM; actives 0.41% (n = 190,000); purified E. faecalis HMGR, NADPH absorbance 340 nm kinetic;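 active means inhibition above a set limit, the median over all tested compounds plus 3 SD, cut at about 9.5% in these data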;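 further: enzyme runs in reverse so mevalonate oxidation gives rising NADPH absorbance; 0% = complete reaction with DMSO and 100% = background rate lacking mevalonate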
# Wee1 degr inh – inhibitors of human Wee1 degradation | P30291 | HeLa Luc-Wee1K328M stability, luciferase luminescence; 100% = proteasome inhibitor MG132 effect | reporter increase, % at 5 µM | actives 1.2% (n = 220,000) | AID 1321;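 active means activation above the mean of all tested compounds plus 3 SD, set per screening run, cut at about 8.8% in these data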;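 further: cells exposed to compound for 20 h before luminescence read; 0% = DMSO alone and 100% = MG132 at 30 µM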
# * hit, by the source's call; / = not tested or not shown; ! = a repeat was not active.
SMILES,PKD1 inh,Arbovirus inh,Hsp70 activator,HMGR II inh,Wee1 degr inh
Cc1ccc(N2C(=O)/C(=C\c3ccc(C(C)C)cc3)N=C2SC2CCOC2=O)cc1 (configuration not stated),3,39*,0,-3,0
COc1ccc2[nH]c3c(N4CCc5ccccc5C4)ncnc3c2c1,/,/,/,/,9.7*
COc1ccc(C(=O)NC(NC(=O)c2ccc(OC)c(OC)c2)c2ccccc2F)cc1OC,4,-3,1,-5,9.9*
Cc1ccc(NC(=O)Nc2cccs2)c(Cl)c1,-4,4,0,-3,2
N=c1c2c(-c3ccccc3)c(-c3ccccc3)n(Cc3ccco3)c2ncn1CCCN1CCOCC1,-6,-34,0,11*,5
Cc1ccc(S(=O)(=O)CCSc2cccc(C(=O)Nc3ccccc3C(=O)O)c2)cc1,-6,44*,0,-2,6
CCCCP(=O)(CCCC)Cc1ccccc1O,-6,2,0,-3,9.4*
CCOC(=O)c1[nH]c(C)c(C(=O)c2ccc(C)cc2)c1C,2,-18,0,5,9.5*
c1ccc(Oc2ccc(-c3ccnc4nc(N5CCOCC5)nn34)cc2)cc1,-6,2,0,-9,9.3*
Cc1cc(C)cc(N(C(=O)CNS(=O)(=O)c2ccccc2)C(C(=O)NCc2ccccc2)c2ccc(C)o2)c1 (configuration not stated),5,-11,0,-3,11*
COc1ccc(-c2c(-c3ccc(O)cc3O)n[nH]c2C)cc1OC,3,-26,0,-6,4
O=C1c2ccccc2-c2nnc(-c3ccc(F)cc3)cc21,-3,-18,0,-1,9.8*
Cc1ccc(C(=O)N/N=C\c2cc3c(cc2Br)OCO3)s1,-9,1,0,-3,1
COc1ccc(-c2noc(-c3ccccc3C(=O)NCC3CCCO3)n2)cc1 (configuration not stated),/,/,/,/,-1
CCC(C)(C)n1nnnc1C(c1cc(OC)ccc1OC)N1CCN(Cc2ccccc2)CC1 (configuration not stated),-9,4,0,3,0
OCCC1CN(Cc2ccc(Oc3ncccn3)cc2)CCN1C1CCCC1 (configuration not stated),-10,1,0,0,2
CCOc1nc(NCc2ccco2)nc(Nc2ccccc2F)n1,5,4,-1,13*,-1
Cc1ccc(N2C(=O)C3C4C=CC(CNC(=S)Nc5cccc(Cl)c5)(O4)C3C2=O)cc1 (configuration not stated),-1,2,0,3,-2
CCOCCCNCC(=O)NCC1CCCCC1,4,-5,0,0,-1
Cc1ccc(C2C=NN(c3ccccc3)C2=O)cc1 (configuration not stated),-5,6,0,10*,4
NC(=O)C1CCN(C(=O)COc2ccc(Nc3ccccc3)cc2)CC1,/,/,/,/,0
Cc1[nH]nc2c1C(c1ccco1)C(C#N)=C(N)O2 (configuration not stated),0,-6,0,3,-3
CCNc1ccc2noc3c2c1C(=O)c1ccccc1-3,41,-19,0,0,0
CC1(C)OC(C)(C)/C(=C/Nc2ccc(O)cc2)C1=O,-10,-16,0,-7,9.9*
O=[N+]([O-])c1ccc(NCCNCCOc2nonc2-c2ccccc2)c([N+](=O)[O-])c1,-7,30*,0,0,2
SMILES,PKD1 inh,Arbovirus inh,Hsp70 activator,HMGR II inh,Wee1 degr inh
CCN(Cc1cc(=O)n2cc(Cl)c(C)c(Cl)c2n1)Cc1nc2ccccc2c(=O)[nH]1,-8,26,0,10*,3
NC(=O)CNC(=O)C1CCCc2c1[nH]c1ccc(Cl)cc21 (configuration not stated),-8,6,0,-7,6
COC(=O)c1cc(C(=O)NCCN2C(=O)S/C(=C\c3cccs3)C2=O)cc([N+](=O)[O-])c1,6,-11,0,-4,-1
C=CCn1c(COc2ccc(Cl)cc2)nnc1SCC(=O)c1c(N)n(C)c(=O)n(C)c1=O,1,-4,0,1,10*
O=C(/C=C/c1ccc(F)cc1)Nc1nc2ccccc2[nH]1,0,-4,0,-1,10*
O=C(CCSc1nnc(-c2ccco2)o1)Nc1ccc(F)cc1,-5,13,0,-4,1
COc1ccc(NS(=O)(=O)c2cc(OCC(N)=O)c(C)cc2Cl)cc1,-15,2,0,-1,2
Cc1ccc(C2=NNC(c3cccc(F)c3)S2)cc1 (configuration not stated),-4,-3,0,0,15*
O=C(Cc1cccs1)N/N=C/c1ccccc1,/,/,/,/,-3
Cc1cc(C)n(/N=C/c2cccs2)c(=O)c1C#N,-6,0,-1,0,11*
Cc1ccc(C(=O)N/C(=C\c2cccs2)C(=O)NCc2ccncc2)cc1,-5,0,0,-7,4
COC(=O)c1ccc(CSc2ncnc3c2nnn3-c2ccc(OC)cc2)o1,-29,-10,0,4,12*
O=C(Nc1ccc2c(c1)OCO2)c1noc2c1CCCCC2,3,-9,0,-18,10*
Cc1ccc(NC(=O)c2c(C)nn(-c3ccccc3)c2Cl)cc1,-4,-1,0,-4,-3
Cc1cccc(Oc2nc(CN3CCOCC3)nc3sc4c(c23)CCCC4)c1,-6,-28,0,-5,-3
Cc1ccc(C2=[N+]([O-])C3(CCCCC/C3=N\NC(N)=S)N(O)C2(C)C)o1 (configuration not stated),-5,4,0,-1,1
O=C(c1ccc(-c2ccc([N+](=O)[O-])cc2Cl)o1)N1CCOCC1,10,7,0,-11,11*
C=C(Cl)COc1ccc2c(CCCC)cc(=O)oc2c1,-5,-2,0,-3,9.3*
CC(=O)Nc1ccc(S(=O)(=O)N2CCN(c3ccccn3)CC2)cc1,-4,2,0,4,0
Cc1nc2sc(C(c3cccs3)N3CCN(c4cccc(Cl)c4)CC3)c(O)n2n1 (configuration not stated),-9,20,0,-3,11*
COc1ccc(CN(C(=O)c2oc3ccccc3c2C)C2CCS(=O)(=O)C2)cc1OC (configuration not stated),-2,87*,0,-2,0
O=C1CCCN1CCC1CCCCN1Cc1nc(-c2cnccn2)no1 (configuration not stated),-9,0,0,-2,-1
Nn1c(SCC(=O)Nc2ccc3c(c2)OCO3)nncc1=O,2,-5,0,9.7*,6
O=C1c2ccccc2C(=O)C1c1ccc2ccccc2n1,5,-1,0,15*,0
CCOC(=O)c1ccc(NC(=O)CC2S/C(=N/N=C/c3c[nH]c4ccccc34)NC2=O)cc1 (configuration not stated),-3,31*,0,-1,4
CSCCC(NC(=O)c1ccc(Cl)cc1)C(=O)OCC(=O)Nc1cc(Cl)ccc1C#N (configuration not stated),3,3,0,-2,-1
CCOc1ccc(-n2nc(C(=O)N3CCN(CC)CC3)c3ccccc3c2=O)cc1,11,-1,0,1,9.6*
O=C(/C=C/c1ccco1)Nc1cccc(C(=O)Nc2ccccc2C(=O)O)c1,/,/,/,/,11*
